This is part of a sample that, as a whole, favours compounds with a hit. Of some 83,000 tested, about 20% had one in any assay.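 Method: cells in 96-well plates; compound added at one concentration; 48 h incubation; percent growth measured; values under 10 scored active.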 Activity calls are given as the source filed them.
What follows are compounds tested on HL-60(TB) leukemia (assay: NCI-60 one-dose screen, 48 h (100 = growth as untreated, 0 = no growth, -100 = all killed)). Conditions: 10 µM unless noted.

SMILES	growth
COc1ccc2c(c1)nc(N)c1c3cc(OC)c(OC)cc3cn21	23.1% (inactive)
COc1cc2c(cc1OC)-c1c(oc3c4c(ccc3c1=O)OC(C)(C)C=C4)CO2	46.4% (inactive)
CCN1/C(=C/C(C)=C/c2sc3ccc4ccccc4c3[n+]2CC)Sc2ccc3ccccc3c21	-52.1% (active)
COc1nc2ccc(C)cc2cc1-c1nc2c(cnn2-c2ccccc2)c(=O)[nH]1	50.1% (inactive)
CCN1C(=O)c2ccc3c4c(ccc(c24)C1=O)C(=O)N(CCCNCc1ccccc1OC)C3=O	-52.6% (active)
COC(=O)[C@]12CC[C@@H](C)[C@H](C)[C@@H]1C1=CC[C@@H]3[C@@]4(C)C(C#N)=CC(C)=C4CC[C@@]3(C)[C@]1(C)CC2	-19.3% (active)
COc1ccc2nc(NC(=O)c3cc(-c4ccc(F)cc4)n4nc(-c5ccccc5)cc4n3)sc2c1	98.7% (inactive)
CC[C@H](Nc1nc(N)nc(C)c1C#N)c1nc2cccc(NCCCCCC(=O)NO)c2c(=O)n1-c1ccccc1	39.7% (inactive)
N=c1c(S(=O)(=O)c2ccccc2)cc2c(=O)n3ccccc3nc2n1CC1CCCO1 (configuration not stated)	109% (inactive)
C=CC(=O)N[C@H](/C=C/C(=O)OCC)Cc1ccc(-c2cc(Cl)cc(Cl)c2)cc1	76.5% (inactive)
CN1CCN(Cc2ccc(NC(=O)c3cncc(C#Cc4cnc(N)c5ccc(F)cc45)c3)cc2C(F)(F)F)CC1	-27% (active)
CN1CCN(CCCOc2ccc3ncnc(Nc4ccc(Oc5cccc(C(F)(F)F)c5)c(Cl)c4)c3c2)CC1	-45.9% (active)
c1ccc(/C(=N\N=C(/c2ccccc2)c2cccs2)c2cccs2)cc1	91.1% (inactive)
O=C(Nc1cccc(Br)c1)Oc1ccc(Cl)c2cccnc12	3.1% [100 µM] (active)
CCC/C(=N/NC(N)=O)c1ccco1	76.8% (inactive)
O=CN1N=C(c2cccc(Nc3ccncc3)c2)CC1c1ccc2c(c1)OCO2 (configuration not stated)	85.5% (inactive)
O=C(NC1=CC(=O)c2ccccc2C1=O)c1ccccc1	-30.8% (active)
CCn1cc2c(cc1=O)-c1nc3ccccc3c3ccnc(c13)C2=O	93.9% (inactive)
O=[N+]([O-])c1ccc(/C(=C/c2ccccc2)[n+]2ccccc2)cc1	110% (inactive)
NC1(C(=O)N[C@@H](CCO)c2ccc(Cl)cc2)CCN(c2ncnc3[nH]ccc23)CC1	60.7% (inactive)
CCCCCCCCNc1cc2c3c(c1)CCCN3CCC2	-3.66% (active)
COc1ccc(C(=O)Cn2c(C(=O)c3ccc(Cl)cc3)nc3ccccc32)cc1	42.2% (inactive)
CCCCCCCCCCCCCCCCCCOCC(COCCOCC[N+]1(CCCCCC(=O)[O-])CCCC1)Oc1ncccn1 (configuration not stated)	-32.2% (active)
COc1ccc(CCNC2=CC(=O)CCC2)cc1OC	69.4% (inactive)
COc1ccc(-c2[nH]c(=S)n(C(CC3(C)NCC(=O)N3n3c(-c4ccccc4)cc(C)nc3=S)c3ccc(OC)cc3)c(=O)c2Br)cc1 (configuration not stated)	59.6% (inactive)
COc1ccc2c(c1)CC[C@@H]1[C@@H]2CC[C@]2(C)[C@@H](O)C(=O)C[C@@H]12	108% (inactive)
C=CCNc1nc(NN2C(=O)c3cccc4cccc(c34)C2=O)nc(-n2cnc3ccccc32)n1	93.9% (inactive)
